About 83,000 compounds went through this panel and 20% of them were active in at least one assay; those are over-represented in the sample as a whole.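 Method: cells in 96-well plates; compound added at one concentration; 48 h incubation; percent growth measured; values under 10 scored active.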 Values without a mark were called inactive. Activity calls are given as the source filed them.

The test system of the assay is MDA-MB-468 breast. Put plainly: NCI-60 one-dose screen, 48 h (100 = growth as untreated, 0 = no growth, -100 = all killed). As to conditions: 10 µM unless noted.
Take `N#Cc1cccc(OCc2nc(N)nc(N)c2-c2ccc(Cl)c(Cl)c2)c1`: the growth was 19.3%.
Take `COC1CCN(Cc2ccc3c(NNC(=O)c4cnccn4)nc4cc(F)ccc4n23)C1` (centres undefined): the growth is -32.1% (active).
With `CN1CCN(c2ccc(Nc3nc(NCCNS(=O)(=O)c4ccc(Cl)cc4)c4sccc4n3)cc2)CC1`, the growth is 93%.
As for `O=C(CC(=O)C(F)(F)C(F)(F)C(F)(F)F)c1cc2ccccc2o1`, the growth was 112%.
With `CCCCCCCC(=O)SCC/C=C/[C@@H]1CC(=O)NCc2cccc(n2)CN(Cc2ccc3ccccc3c2)CC(=O)N[C@@H](C(C)C)C(=O)O1`, the growth is 7.6% (active).
The result for `COc1ccc([C@H]2c3cc(OC)c(OC)cc3C=C(C=O)C2CO)cc1OC` (some centres undefined) reads 41%.
In the case of `Cn1c(-c2ccccc2)cc(=O)n1-c1ccccc1` it was 105%.
On to `COc1cc(/C=C/C(=O)c2ccc(F)cc2)ccc1Oc1nc(NCCO)nc(N2CCOCC2)n1`, for which the growth was 77.2%.
Take `CC(C)OC(=O)c1ccc2n1CCCc1cnc(Nc3ccccc3)nc1-2`: the growth was 44.6%.
The result for `CC[N+](C)(CC)CCCC(C)Nc1ccnc2cc(Cl)ccc12` (centres undefined) reads 119%; that for `c1ccc2cc(Cn3cc(CSc4nc5ccccc5s4)nn3)ccc2c1`, 106%.
In the case of `COc1ccc([C@@H]2C(=O)N(c3cc(OC)c(OC)c(OC)c3)[C@H]2c2ccc(OC)c(O)c2)cc1` it was -4.45% (active).
In the case of `Cc1cnc(SCc2ccc(Cl)cc2Cl)nc1Nc1ccc(Cl)c(Cl)c1` it was 101%; in that of `COc1cc(NC(=O)CSc2nc3ccccc3c(=O)n2CCc2ccccc2)cc(OC)c1OC`, 29.9%.

For the origin of these results see PubChem BioAssay (NCI).
